Test results published in PubChem BioAssay (EPA / NIEHS).
Records with an inconclusive call do not appear. Calls of active or inactive are those of the source. How the source made its calls, unless noted: active means hit-call score of the fitted dose curve at least 0.9, where 1 is the maximum; inactive means score below 0.9.

Assays:
[1] = biological target: human Retinoid X Receptor beta (RXRb), RXRB (gene 6257) (UniProt P28702); assay: ATG_RXRb_TRANS: Attagene TRANS-FACTORIAL HepG2 Assay for human Retinoid X Receptor beta (RXRb) (AID 2283013; active means hit-call score of the fitted dose curve at least 0.9, where 1 is the maximum)
human Retinoid X Receptor beta (RXRb), RXRB (gene 6257), sequence (P28702 whole entry, looked up, the tested form may be a part): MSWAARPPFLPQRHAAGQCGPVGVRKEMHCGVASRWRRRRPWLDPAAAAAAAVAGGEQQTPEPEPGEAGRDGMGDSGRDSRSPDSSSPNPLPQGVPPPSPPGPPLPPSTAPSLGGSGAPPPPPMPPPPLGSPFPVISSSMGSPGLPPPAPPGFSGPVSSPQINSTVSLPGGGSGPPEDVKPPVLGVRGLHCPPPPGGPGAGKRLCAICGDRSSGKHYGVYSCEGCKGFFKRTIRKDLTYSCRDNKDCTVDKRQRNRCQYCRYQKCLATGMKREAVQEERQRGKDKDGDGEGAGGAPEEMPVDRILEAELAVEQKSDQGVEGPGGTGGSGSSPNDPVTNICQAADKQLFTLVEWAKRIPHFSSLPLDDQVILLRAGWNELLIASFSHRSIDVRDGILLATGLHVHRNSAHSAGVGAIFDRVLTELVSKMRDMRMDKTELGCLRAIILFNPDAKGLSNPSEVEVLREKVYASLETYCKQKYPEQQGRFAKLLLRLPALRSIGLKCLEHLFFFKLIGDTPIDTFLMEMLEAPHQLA
Procedure, shortened: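 Read-out: reporter mRNA induction via RT-PCR plus capillary electrophoresis fluorescence, analysed as signal increase relative to DMSO. Cells were human HepG2, transiently transfected with GAL4-UAS reporter constructs and chimeric receptor-Gal4 fusions, dosed for 24 h.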

[2] = biological target: human Thyroid Receptor alpha (THRa1), THRA (gene 7067) (UniProt P10827); assay: ATG_THRa1_TRANS: Attagene TRANS-FACTORIAL HepG2 Assay for human Thyroid Receptor alpha (THRa1) (AID 2283014; active means hit-call score of the fitted dose curve at least 0.9, where 1 is the maximum)
human Thyroid Receptor alpha (THRa1), THRA (gene 7067), sequence (P10827 whole entry, looked up, the tested form may be a part): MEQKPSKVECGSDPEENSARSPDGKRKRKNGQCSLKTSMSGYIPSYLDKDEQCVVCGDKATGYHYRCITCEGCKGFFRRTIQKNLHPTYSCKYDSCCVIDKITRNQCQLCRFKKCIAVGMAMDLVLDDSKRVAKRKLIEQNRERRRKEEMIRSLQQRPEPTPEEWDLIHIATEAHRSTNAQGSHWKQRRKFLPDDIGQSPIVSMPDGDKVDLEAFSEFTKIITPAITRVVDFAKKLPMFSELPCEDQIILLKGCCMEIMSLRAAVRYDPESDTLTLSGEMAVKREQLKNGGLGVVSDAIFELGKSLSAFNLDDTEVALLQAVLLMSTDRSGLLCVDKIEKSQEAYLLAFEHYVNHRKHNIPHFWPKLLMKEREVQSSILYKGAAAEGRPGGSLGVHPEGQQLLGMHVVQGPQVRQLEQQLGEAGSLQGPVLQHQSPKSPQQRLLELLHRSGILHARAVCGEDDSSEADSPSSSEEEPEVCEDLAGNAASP
Procedure, shortened: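 Transcripts from GAL4-UAS-driven reporters, measured after 24 h compound exposure by RT-PCR plus capillary electrophoresis of 6-FAM-labeled fragments, were fitted for gain of signal relative to DMSO. Cells: transiently transfected HepG2 expressing NR-Gal4 chimeras.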

[3] = read-out: E-selectin (Homo sapiens) (UniProt P16581); assay: BSK_3C_Eselectin: BioMAP Diversity Plus: 3C Assay for Eselectin Biomarker Activity (AID 2283015); settings: primary human endothelial cells (HUVEC); actives raise or lower the signal
Procedure, shortened: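 E-selectin ELISA readout, fitted bidirectionally relative to DMSO, taken 24 h post-dosing in HUVEC cultures of the 3C system. Overt cytotoxicity tracked with sulforhodamine B staining of parallel wells.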

[4] = read-out: Interleukin-1 alpha (IL1a), IL1A (gene 3552); assay: BSK_BE3C_IL1a: BioMAP Diversity Plus: BE3C Assay for Interleukin-1 alpha (IL1a) Biomarker Activity (AID 2283016); settings: primary human bronchial epithelial cells; actives raise or lower the signal
Procedure, shortened: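 ELISA read-out of IL-1a from human lung bronchial epithelial primary cells, 24 h post-dose. Gain or loss of signal fitted relative to DMSO negative control.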

[5] = read-out: Monocyte Chemoattractant Protein-1 (MCP1), CCL2 (gene 6347); assay: BSK_3C_MCP1: BioMAP Diversity Plus: 3C Assay for Monocyte Chemoattractant Protein-1 (MCP1) Biomarker Activity (AID 2283017); settings: primary human endothelial cells (HUVEC); actives raise or lower the signal
Procedure, shortened: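 MCP-1 was measured by ELISA 24 h after dosing in primary HUVEC 3C cultures and fitted in both directions relative to DMSO; cytotoxicity was checked by SRB total-protein staining in parallel wells.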

[6] = read-out: Monocyte Chemoattractant Protein-1 (MCP1), CCL2 (gene 6347); assay: BSK_4H_MCP1: BioMAP Diversity Plus: 4H Assay for Monocyte Chemoattractant Protein-1 (MCP1) Biomarker Activity (AID 2283018); settings: primary human endothelial cells (HUVEC); actives raise or lower the signal
Procedure, shortened: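 HUVEC primary cells, 24 h post-dose, MCP-1 by ELISA. Gain or loss of signal fitted bidirectionally vs DMSO baseline. Cytotoxicity: SRB stain (0.1% after 10% TCA fixation), read 560 nm, parallel cultures.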

[7] = read-out: Human Leukocyte Antigen - DR isotype (HLADR), HLA-DRA (gene 3122); assay: BSK_3C_HLADR: BioMAP Diversity Plus: 3C Assay for Human Leukocyte Antigen - DR isotype (HLADR) Biomarker Activity (AID 2283019); settings: primary human endothelial cells (HUVEC); actives raise or lower the signal
Procedure, shortened: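 Bidirectional fitting against DMSO was applied to the HLA-DR ELISA signal from human umbilical vein endothelial cells, 24 h post-dose. Cytotoxicity came from parallel SRB total-protein staining; 3C proliferation was counted by SRB at 48 h.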

[8] = read-out: Interleukin-8 (IL8), CXCL8 (gene 3576); assay: BSK_3C_IL8: BioMAP Diversity Plus: 3C Assay for Interleukin-8 (IL8) Biomarker Activity (AID 2283020); settings: primary human endothelial cells (HUVEC); actives raise or lower the signal
Procedure, shortened: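 HUVEC, 3C stimulation; 24 h compound exposure; IL-8 read by ELISA; gain or loss of signal fitted relative to DMSO control.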

[9] = read-out: Monokine induced gamma interferon (MIG), CXCL9 (gene 4283); assay: BSK_3C_MIG: BioMAP Diversity Plus: 3C Assay for Monokine induced gamma interferon (MIG) Biomarker Activity (AID 2283021); settings: primary human endothelial cells (HUVEC); actives raise or lower the signal
Procedure, shortened: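 HUVEC, 3C system; 24 h chemical exposure; MIG by ELISA; bidirectional fit vs DMSO baseline.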

[10] = BSK_3C_SRB: Viability Assessment in the BioMAP Diversity Plus: 3C Assay (AID 2283023); settings: primary human endothelial cells (HUVEC);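 further: fitted both ways against DMSO so a hit may be signal rise or drop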
Procedure, shortened: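 Cytotoxicity readout in parallel HUVEC 3C cultures: after 24 h compound exposure, cells fixed with 10% TCA, stained with 0.1% SRB and read at 560 nm. Gain or loss relative to DMSO fitted.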

[11] = read-out: Matrix Metallopeptidase 1 (MMP1), MMP1 (gene 4312); assay: BSK_BE3C_MMP1: BioMAP Diversity Plus: BE3C Assay for Matrix Metallopeptidase 1 (MMP1) Biomarker Activity (AID 2283024); settings: primary human bronchial epithelial cells; actives raise or lower the signal
Procedure, shortened: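 ELISA read-out of MMP1 in human lung bronchial epithelial primary cultures, 24 h post-dose; bidirectional curve fit vs DMSO baseline, gain or loss of signal scored.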

[12] = BSK_3C_Vis: BioMAP Diversity Plus: 3C Assay for Morphology Visualization (AID 2283025); settings: primary human endothelial cells (HUVEC);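 further: fitted both ways so gain or loss versus DMSO counts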;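 on AC50: light microscopy image of cell morphology used as background control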
Procedure, shortened: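 HUVEC, 3C system; light microscopy of morphology at 24 h post-dose. Bidirectional fit vs DMSO baseline. Secondary readout, background-control function.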

[13] = read-out: Pselectin, SELP (gene 6403); assay: BSK_4H_Pselectin: BioMAP Diversity Plus: 4H Assay for Pselectin Biomarker Activity (AID 2283026); settings: primary human endothelial cells (HUVEC); actives raise or lower the signal
Procedure, shortened: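 HUVEC, 24 h chemical exposure; P-selectin read by ELISA. Bidirectional curve fit vs DMSO baseline; gain or loss of signal scored.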

[14] = BSK_4H_SRB: Viability Assessment in the BioMAP Diversity Plus: 4H Assay (AID 2283027); settings: primary human endothelial cells (HUVEC);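 further: cells exposed to compound for 24 h before staining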;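 on AC50: curves fitted both ways versus DMSO so AC50 may be loss or gain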
Procedure, shortened: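 Cytotoxicity read-out in primary human endothelial cells: after 24 h compound exposure, cells were TCA-fixed (10%), stained with 0.1% SRB and absorbance taken at 560 nm. Values fitted in both directions relative to DMSO.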

[15] = BSK_BE3C_SRB: Viability Assessment in the BioMAP Diversity Plus: BE3C Assay (AID 2283028); settings: primary human bronchial epithelial cells;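 on AC50: fitted both ways so AC50 may mark signal gain or loss versus DMSO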
Procedure, shortened: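 Cytotoxicity read-out: SRB (0.1%) staining of TCA-fixed (10%) human lung bronchial epithelial cells, absorbance 560 nm, 24 h post-dosing. Curves fitted both directions relative to DMSO.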

[16] = read-out: Thrombomodulin, THBD (gene 7056); assay: BSK_3C_Thrombomodulin: BioMAP Diversity Plus: 3C Assay for Thrombomodulin Biomarker Activity (AID 2283029); settings: primary human endothelial cells (HUVEC); actives raise or lower the signal
Procedure, shortened: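 HUVEC, 3C conditions; compound 24 h; thrombomodulin by ELISA; bidirectional curve fit vs DMSO baseline; parallel SRB total-protein staining for cytotoxicity.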

[17] = read-out: Urokinase-type plasminogen activator receptor (uPAR), PLAUR (gene 5329); assay: BSK_4H_uPAR: BioMAP Diversity Plus: 4H Assay for Urokinase-type plasminogen activator receptor (uPAR) Biomarker Activity (AID 2283030); settings: primary human endothelial cells (HUVEC); actives raise or lower the signal
Procedure, shortened: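 uPAR level read by ELISA on HUVEC cultures (BioMAP 4H) 24 h post-dosing, analyzed for gain or loss relative to DMSO. Parallel SRB staining assessed overt cytotoxicity.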

[18] = biological target: human Vitamin D Receptor (VDR), VDR (gene 7421) (UniProt P11473); assay: ATG_VDR_TRANS: Attagene TRANS-FACTORIAL HepG2 Assay for human Vitamin D Receptor (VDR) (AID 2283022; active means hit-call score of the fitted dose curve at least 0.9, where 1 is the maximum)
human Vitamin D Receptor (VDR), VDR (gene 7421), sequence (P11473 whole entry, looked up, the tested form may be a part): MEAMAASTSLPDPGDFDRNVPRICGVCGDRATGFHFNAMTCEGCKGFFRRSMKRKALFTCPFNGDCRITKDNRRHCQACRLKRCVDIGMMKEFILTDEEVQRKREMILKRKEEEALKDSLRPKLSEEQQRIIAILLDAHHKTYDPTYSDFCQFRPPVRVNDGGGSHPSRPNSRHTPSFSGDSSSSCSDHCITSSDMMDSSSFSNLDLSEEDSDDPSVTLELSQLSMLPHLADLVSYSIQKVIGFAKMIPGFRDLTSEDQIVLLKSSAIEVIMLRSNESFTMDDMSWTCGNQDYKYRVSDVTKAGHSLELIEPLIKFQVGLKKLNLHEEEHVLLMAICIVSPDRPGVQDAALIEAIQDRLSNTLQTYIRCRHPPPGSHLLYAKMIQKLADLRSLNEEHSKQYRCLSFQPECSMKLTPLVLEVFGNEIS
Procedure, shortened: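 Transactivation by an exogenous VDR-Gal4 chimera in transiently transfected HepG2 cells was measured as reporter transcript level 24 hours after chemical treatment. RT-PCR products were analysed by capillary electrophoresis and fitted in the positive direction relative to DMSO.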

Measured: AC50

E-selectin (Homo sapiens), sequence (P16581 whole entry, looked up): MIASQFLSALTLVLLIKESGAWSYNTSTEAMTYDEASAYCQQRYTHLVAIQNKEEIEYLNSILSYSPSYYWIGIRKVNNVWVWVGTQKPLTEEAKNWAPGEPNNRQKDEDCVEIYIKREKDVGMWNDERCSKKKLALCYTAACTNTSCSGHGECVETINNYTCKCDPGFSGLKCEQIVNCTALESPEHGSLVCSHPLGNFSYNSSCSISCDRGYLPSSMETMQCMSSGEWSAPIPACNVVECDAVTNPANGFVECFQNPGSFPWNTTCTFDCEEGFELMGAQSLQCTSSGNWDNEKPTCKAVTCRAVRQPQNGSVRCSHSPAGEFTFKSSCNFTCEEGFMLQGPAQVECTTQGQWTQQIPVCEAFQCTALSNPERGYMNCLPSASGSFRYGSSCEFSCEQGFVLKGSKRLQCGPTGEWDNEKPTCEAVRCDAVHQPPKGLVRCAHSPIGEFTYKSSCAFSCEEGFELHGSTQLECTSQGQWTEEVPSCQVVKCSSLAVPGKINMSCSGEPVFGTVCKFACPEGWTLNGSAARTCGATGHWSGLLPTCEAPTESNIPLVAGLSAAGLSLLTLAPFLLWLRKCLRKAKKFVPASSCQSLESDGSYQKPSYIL

CC(C)=CC1C(C(=O)OCc2coc(Cc3ccccc3)c2)C1(C)C (centres undefined)
active: [3] 8.92 µM | [5] 10.4 µM | [7] 7.53 µM | [8] 9.03 µM | [10] 13.7 µM | [12] 9.8 µM | [15] 10.8 µM
not listed: [18]
inactive: all other assays above

COCC(=O)N(c1c(C)cccc1C)C(C)C(=O)OC (centres undefined)
not listed: [1] | [2] | [18]
inactive: all other assays above

CC1(C)CCC(=Cc2ccc(Cl)cc2)C1(O)Cn1cncn1 (centres undefined)
active: [7] 5.3 µM | [14] 0.803 µM
not listed: [2]
inactive: all other assays above
